Assay outcomes as filed in PubChem.
Hits are enriched below; roughly 6.6% of the tested compounds scored in any of these assays.
KB-3-1 tox = kills parental KB-3-1 adenocarcinoma cells | KB-3-1 viability, CellTiter-Glo ATP luminescence, 72 h | Potency, µM (highest dose often 46.1 µM), most hits filed as cytotoxic | hit rate 1.4% among 400,000 | AID 1347075; further: on the % scale 0 is the no-effect control and ±100 the full control effect; nearly all actives have a fitted effect of over 60% in size
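Cells are dispensed, compounds pinned in, plates held at 37 °C for 72 h, then CellTiter-Glo is added and luminescence read after 10 minutes. Cell line: parental KB-3-1 in phenol-red-free DMEM, 10% FBS.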
SW480 rereplic = induces DNA re-replication in SW480 colon adenocarcinoma cells; Potency, µM (doses to about 46.1 µM), for the others: at the highest dose re-replication activation, actives largely listed as activators; SW480 DNA re-replication, Hoechst DNA content imaging, 48 h; hit rate 1.8% among 340,000; further: % of control where 0% means no effect; nearly all actives have a fitted effect of over 55% in size
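Treated cells incubate 48 hr (37 C, 5% CO2), are stained 40 min with Hoechst, and nuclear fluorescence is enumerated; a rise in nuclei with high DNA signal marks re-replication.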
TSG101-PTAP inh = blocks PTAP/TSG101 interaction to inhibit HIV-1 budding | Fluorescence polarization, FITC-PTAP peptide / Tsg101 binding | Q99816 | Potency, µM (top dose mostly 115 µM), for inactives: at the highest dose activity change, negative = inhibition, usual class: inhibitors | AID 493005 | 340,000 tested, under 10 active; active means well fitted inhibition curve with a large enough effect in the main read-out, with a control signal flat, not every such curve was filed as active; inconclusive means small, poorly fitted or top-dose-only effect, or effect the other way, or a change in a side signal; inactive means no such curve, though single readings can be large or run the other way; further: % of control where 0% means no effect
Target sequence (Q99816 whole entry, looked up): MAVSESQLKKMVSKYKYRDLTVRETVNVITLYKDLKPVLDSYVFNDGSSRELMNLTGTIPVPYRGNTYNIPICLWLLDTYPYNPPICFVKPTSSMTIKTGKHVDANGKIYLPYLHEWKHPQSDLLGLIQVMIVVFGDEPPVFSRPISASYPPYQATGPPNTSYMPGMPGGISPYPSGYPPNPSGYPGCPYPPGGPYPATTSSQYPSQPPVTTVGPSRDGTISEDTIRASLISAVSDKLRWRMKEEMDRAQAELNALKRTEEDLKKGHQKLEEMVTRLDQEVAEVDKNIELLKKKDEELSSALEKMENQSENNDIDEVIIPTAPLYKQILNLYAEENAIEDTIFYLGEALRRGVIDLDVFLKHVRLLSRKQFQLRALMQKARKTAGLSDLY
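Tsg101 binding domain (10 uM final) was mixed with compound and a FITC-labeled PTAP peptide (50 nM final) in HEPES pH 7.5 buffer with NaCl, Tween 20, EDTA and TCEP; fluorescence polarization was read after 20 min at r.t.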
MCF10A rereplic = DNA re-replication induction in MCF 10a cells; MCF 10A DNA re-replication, Hoechst nuclear intensity, 48 h; Potency, µM (series often up to 46.1 µM), without a hit: at the highest dose activity, positive = re-replication, hits mostly activators; hit rate 2.9% among 350,000; AID 624296; further: % of control where 0% means no effect; nearly all actives have a fitted effect of over 50% in size
RGS4 inh = inhibitors of human regulator of G protein signaling 4. P49798. Transcreener GDP fluorescence polarization, RGS4-accelerated GTP hydrolysis. Potency, µM (top dose mostly 114 µM), without a hit: at the highest dose activity change, negative = inhibition, actives largely listed as inhibitors. hit rate 0.039% among 390,000. AID 504845; further: on the % scale 0 is the no-effect control and ±100 the full control effect; nearly all actives have a fitted effect of over 75% in size
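MLSMR compounds (23 nl, pin-transferred) preincubated 10 min at room temperature with a 500nM (2x) first reagent, then RGS4 at 900nM (2x) plus Transcreener GDP mix added; fluorescence polarization (620/688 nm) read before and after 90 min at 30 °C.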
KB-V1 MDR tox = KB-V1 MDR subline cytotoxicity; KB-V1 MDR cells viability, CellTiter-Glo, 72 h; Potency, µM (series often up to 46.1 µM), actives largely listed as cytotoxic; hit rate 3.4% among 400,000; further: on the % scale 0 is the no-effect control and ±100 the full control effect; nearly all actives have a fitted effect of over 60% in size
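Potencies derive from concentration-effect curves fitted to normalized luminescence (CellTiter-Glo) of KB-V1 cells treated for 72 h at 37 degrees C in phenol-red-free DMEM containing 10% FBS.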
Numbers without * were called inactive; i = inactive; ? = inconclusive; nt = no result shown; [ ] = another dose, or the depositor's remark. Unless noted, the call rests on the fitted dose curve; in most records, active means well fitted curve in the direction sought with a large enough effect; inconclusive means small, poorly fitted or top-dose-only effect, or another doubt; inactive means no such curve, though single readings can be large; an effect the other way counts as inactive or inconclusive. Potency means the concentration at half of the fitted maximal effect.

SMILES	KB-3-1 tox	SW480 rereplic	TSG101-PTAP inh	MCF10A rereplic	RGS4 inh	KB-V1 MDR tox
CCSc1ccc(-c2nn(-c3ccccc3)cc2/C=C(/C#N)C(=O)NC)cc1	i	?	-0.8%	?	-1.7%	i
CN1CCN(/N=C/c2ccc(N(c3ccccc3)c3ccccc3)cc2)CC1	i	14.2%	-1.8%	16.4µM*	22.1%	i
COC(=O)c1ccccc1NC(=O)c1cccc(COc2ccccc2Cl)c1	?	?	-3.4%	2.59µM*	-25.9%	?
CCN1CCN(c2cc3c(cc2F)c(=O)c(S(=O)(=O)c2ccc(OC)cc2)cn3CC)CC1	i	nt	nt	nt	18.2%	i
CCc1ccc(NC(=O)N2CCN(c3nnc(C)c4c(C)n(-c5ccc(Cl)cc5)nc34)CC2)cc1	?	nt	nt	nt	-7.9%	i
COc1ccc2oc(C(=O)N3CCN(C(c4ccccc4)c4ccccc4)CC3)c(C)c2c1	i	-64.9%	-10.9%	?	-4.6%	i
COC(=O)c1ccccc1NC(=O)c1cc(C)nc2c1c(C)nn2-c1ccc(C)cc1	i	nt	nt	nt	-37.4%	i
Cc1c(C(=O)N(Cc2ccccc2F)C2CCS(=O)(=O)C2)oc2ccccc12 (configuration not stated)	i	nt	nt	nt	-1.5%	i
O=C(c1ccccc1)C1CN(c2ccccc2)CC1c1ccc(Cl)cc1 (configuration not stated)	i	-4.9%	-0.8%	1.0%	-10.8%	i
Cc1cc(SCC(=O)N(C)CC(=O)Nc2ccc(F)cc2)nc2ccccc12	i	-74.5%	2.2%	-53.9%	25.2%	5.17µM*
CCOc1ccc2[nH]c(=O)c(CN(Cc3cccs3)Cc3nnnn3C(C)(C)CC)cc2c1	i	17.9%	-7.6%	-1.7%	20.9%	18.4µM*
CN(C)c1ccc(C(C[N+](=O)[O-])c2c(N)n(C)c(=O)n(C)c2=O)c(F)c1C#N (configuration not stated)	?	?	-5.2%	3.66µM*	-21.2%	i
O=S(=O)(NNC(=S)Nc1ccc(S(=O)(=O)Nc2ncccn2)cc1)c1ccc(Br)cc1	i	-0.3%	-2.1%	-0.7%	-30.6%	i
COCCCn1c(C(=O)NC2CCCCC2C)cc2c(=O)n3cccc(C)c3nc21 (configuration not stated)	i	-8.2%	0.5%	?	7.4%	i
COc1ccc([N+](=O)[O-])cc1NC(=O)CSCc1ccccc1	i	-2.4%	8.7%	3.4%	11.2%	i
CC12CCC(C(=O)N3CCCc4ccccc43)(CC1=O)C2(C)C (configuration not stated)	i	0.3%	-4.3%	4.0%	0.8%	16.4µM*
Cc1coc2c1C(=O)C(=O)c1c-2ccc2c(C)cccc12	9.2µM*	5.17µM*	-2.3%	?	-50.8%	9.2µM*
CCCCN(CC)C(=O)CSc1nc2n[nH]c(C)c2c(=N)n1-c1ccc(CC)cc1	nt	nt	nt	nt	26.0%	nt
CCOC(=O)C1CCCN(C(=O)c2ccccc2SCCOC)C1 (configuration not stated)	i	?	-6.3%	20.6µM*	-43.5%	i
CCOc1ccc(CC(=O)NCCc2sc3nc(-c4ccc(F)cc4)nn3c2C)cc1	nt	nt	nt	nt	7.5%	nt
O=C(CSc1ccc(-c2ccncc2)nn1)N1CCN(c2ccccc2)CC1	i	1.0%	-1.1%	-2.1%	-28.3%	14.6µM*
CCn1c(SCc2nc(CC(=O)Nc3ccccc3OC)no2)nnc1-c1cccs1	i	-4.9%	-5.0%	0.5%	-17.6%	5.8µM*
O=S1(=O)C2CC3C=CC2(O3)C(O)C(Cc2ccccc2)N1Cc1cccc(C(F)(F)F)c1 (configuration not stated)	nt	nt	nt	nt	-2.2%	nt
Cc1nn2c(-c3ccco3)ccnc2c1-c1ccc(Cl)cc1	i	nt	nt	nt	1.8%	?
Cc1ccc(S(=O)(=O)N(CC2CO2)c2cccc([N+](=O)[O-])c2)cc1 (configuration not stated)	?	18.4µM*	0.6%	?	-7.2%	i
O=C(OCC(=O)N1CCCCC1)c1c[nH]c2ccccc12	i	3.2%	-5.8%	-0.1%	7.5%	20.6µM*
CCCCn1c(SCC(=O)c2ccccc2)nc2sc3c(c2c1=O)CCCC3	i	nt	nt	nt	-0.8%	i
COc1ccc(OC)c(S(=O)(=O)N2Cc3ccccc3CC2C(=O)Nc2ccc(C(C)=O)cc2)c1 (configuration not stated)	nt	nt	nt	nt	-34.5%	nt
CCOC(=O)C(CN1CCCC1)c1ccccc1 (configuration not stated)	i	-9.1%	nt	18.5%	19.2%	?
CCCOc1ccc(/C=N/Nc2ccc(C(=O)O)cc2)c(OCCC)c1	i	?	-3.5%	7.31µM*	-23.4%	i
